Test results as given in PubChem BioAssay AID493191 (Broad Institute, 2011).
The whole screen tested about 1,300 compounds, of which about 330 (25%) were called active. How the calls were made is not given here. Not all results are given here. Results with a measured potency or affinity are listed apart.

Test: growth inhibition of MALME3 cells – cell-based, CellTiter-Glo, cherry-picked, orthogonal assay for MITF inhibitor project, dose response (AID 493191)
Settings: MALME3 melanoma viability, CellTiter-Glo luminescence, 24 h; series mostly up to 35 µM

Which outcome does the source give for C=CCNC(=O)c1ccc2nc(Cc3ccc(OC)cc3)oc2c1 here?
The outcome was “inactive”.

Which outcome does the source give for Cc1ccc(C(=O)N/C(=C\c2ccc(-c3ccccc3[N+](=O)[O-])o2)C(=O)NCCN(C)C)cc1 here?
The outcome was “inactive”.

Which outcome does the source give for CN(C)CCNC(=O)/C(=C/c1ccc(-c2ccc(Cl)cc2)o1)NC(=O)c1ccccc1 here?
Its outcome is “inactive”.

With Cc1ccc(C(=O)N/C(=C\c2ccc(-c3ccccc3[N+](=O)[O-])o2)C(=O)NCCCN(C)C)cc1 as the molecule, how does the outcome read?
Its outcome is “inactive”.

For CCOc1ccc(-n2c(-c3ccc(OC)cc3)c[n+]3c2CCCCC3)cc1, which outcome is on record?
Its outcome is “inactive”.

With CCN(CC)C(=O)CCCOc1ccc(Cl)cc1Cl as the molecule, how does the outcome read?
The outcome was “inactive”.

With Cc1nc2nc(C)c(NS(=O)(=O)c3ccc4c(c3)CCCC4)c(=O)n2[nH]1 as the molecule, how does the outcome read?
Its outcome is “inactive”.

Which outcome does the source give for Cc1cccnc1NC(=O)NC(=O)c1ccc(C(C)(C)C)s1 here?
The outcome was “inactive”.

Which outcome does the source give for N#Cc1c(NC(=O)CSc2ncn[nH]2)sc2c1CCCC2 here?
Its outcome is “inactive”.

Which outcome does the source give for N#Cc1c(NC(=O)CSc2ncn[nH]2)sc2c1CCCCC2 here?
Its outcome is “inactive”.

Which outcome does the source give for Cn1nnnc1Sc1ncnc2scc(-c3cccs3)c12 here?
Its outcome is “inactive”.

Which outcome does the source give for Cc1ccc(-c2nc(-c3ccncc3)no2)cc1C here?
The outcome was “inactive”.

Which outcome does the source give for CCN(CC)S(=O)(=O)c1cccc(C(=O)N/N=C(\C)c2ccc(O)cc2O)c1 here?
The outcome was “inactive”.

For O=C(Nc1cccnc1Cl)c1cc(-c2ccco2)on1, which outcome is on record?
Its outcome is “inactive”.

With COc1cc(CN2CCC(C(=O)NCCC(C)C)CC2)ccc1OCc1ccccc1 as the molecule, how does the outcome read?
The outcome was “inactive”.

With O=C(Nc1ccc(Cl)cc1)N1CC=CCC1 as the molecule, how does the outcome read?
Its outcome is “inactive”.

Which outcome does the source give for O=C(Nc1ccc(Nc2ccncc2)cc1)c1ccc([N+](=O)[O-])cc1 here?
The outcome was “inactive”.

For COc1ccc2oc(=N)c(C(=O)Nc3ccccc3Cl)cc2c1, which outcome is on record?
Its outcome is “inactive”.

For CCCCOc1ccc(-c2nnn(C(C)(C)C(=O)OC)n2)cc1, which outcome is on record?
Its outcome is “inactive”.

Which outcome does the source give for CC1=C/C(=N\NC(=S)Nc2cccnc2)CC(C)(C)C1 here?
Its outcome is “inactive”.

For COc1cccc(/C=N/Nc2ncnc3c2ncn3Cc2ccccc2)c1O, which outcome is on record?
The outcome was “inactive”.

For COc1ccc(/C=N/N=C2/SCC(=O)N2Cc2ccccc2)cc1, which outcome is on record?
Its outcome is “inactive”.

For N#Cc1ccc(-c2cccnc2)nc1SCC(=O)c1ccccc1, which outcome is on record?
Its outcome is “inactive”.

For O=C(c1ccc([N+](=O)[O-])s1)N1CCCc2ccccc21, which outcome is on record?
The outcome was “inactive”.

With COc1ccccc1N1CCN(/N=C/c2ccc([N+](=O)[O-])cc2)CC1 as the molecule, how does the outcome read?
The outcome was “inactive”.

Which outcome does the source give for O=Cc1ccc(N2Cc3ccccc3C2)cc1 here?
Its outcome is “inactive”.

With COc1ccccc1N1CCN(/N=C\c2ccccc2)CC1 as the molecule, how does the outcome read?
Its outcome is “inactive”.

Which outcome does the source give for Cc1ccc(-c2cc3onc(-c4ccccc4)c3c(=O)n2C)cc1 here?
Its outcome is “inactive”.

With CC(=O)CSc1ccc(-c2nc3cc(C)c(C)cc3[nH]2)cn1 as the molecule, how does the outcome read?
Its outcome is “inactive”.

With O=C(O)c1ccc(Nc2nc3c(s2)CCCC3)cc1 as the molecule, how does the outcome read?
The outcome was “inactive”.

With CC(C)(C)c1ccc(-c2noc(CCC(=O)NCc3ccco3)n2)cc1 as the molecule, how does the outcome read?
Its outcome is “inactive”.
